Compound activity (PubChem)
GLP1R cytotox: qHTS of GLP-1 Receptor Inverse Agonists: Cytotox Screen; Potency, µM (series often up to 38.3 µM), for the others: at the top dose activity change, negative = inhibition, hits mostly inhibitors; 0.13% of 410,000 active; HEK293 cAMP-luciferase reporter cells, luminescence, 24 h; AID 624418, 2012;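 note: loss of luciferase light is scored as toxicity; potency is the fitted concentration of half-maximal effect; % is set by controls: 0 for no effect and ±100 for the full control effect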
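A 23 nL compound transfer followed 12 hours of cell culture at 37 deg C; exposure then lasted 24 hr. Luciferase assay detection reagent was dispensed and plates read for luminescence after a 12 min room-temperature wait.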
GLP-1R inv ag: qHTS of GLP-1 Receptor Inverse Agonists (Inhibition Mode). Potency, µM (highest dose often 38.3 µM), for the others: at the top dose activity change, negative = inhibition, hits mostly inhibitors. Glucagon-like peptide 1 receptor (Homo sapiens), P43220. HEK293 GLP-1R CRE-luciferase, luminescence, 24 h; GLP-1R form is constitutively active. 1.6% of 410,000 active; note: potency is the fitted concentration of half-maximal effect; % is set by controls: 0 for no effect and ±100 for the full control effect; nearly all actives have a fitted effect of over 55% in size
Target sequence (P43220 whole entry, looked up): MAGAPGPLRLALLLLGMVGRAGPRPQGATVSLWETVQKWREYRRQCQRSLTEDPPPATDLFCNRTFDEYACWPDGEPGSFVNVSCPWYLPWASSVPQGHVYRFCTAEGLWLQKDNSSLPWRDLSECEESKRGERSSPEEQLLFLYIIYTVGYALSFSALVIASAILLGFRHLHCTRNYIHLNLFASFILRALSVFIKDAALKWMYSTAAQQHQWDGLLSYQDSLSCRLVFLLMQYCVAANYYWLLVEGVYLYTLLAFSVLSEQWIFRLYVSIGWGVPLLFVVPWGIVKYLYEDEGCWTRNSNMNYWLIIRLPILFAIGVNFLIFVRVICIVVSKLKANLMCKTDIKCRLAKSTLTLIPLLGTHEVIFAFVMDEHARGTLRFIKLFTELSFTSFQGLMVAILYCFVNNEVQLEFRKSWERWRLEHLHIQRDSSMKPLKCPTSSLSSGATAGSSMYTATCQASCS
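Cells are plated, allowed 12 hours at 37 deg C, then treated with compounds for 24 hr before luciferase detection reagent is added and luminescence is read after 12 min at room temperature. The HEK293 line carries constitutively active GLP-1R with a cAMP-responsive reporter.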
GLP-1R agonist: qHTS of GLP-1 Receptor Agonists. HEK293 GLP-1R CRE-luciferase, luminescence, 4-6 h; cells express a hypersensitive GLP-1R form. Potency, µM (titrated, usually from 45.6 µM), for the others: top-dose activation, actives largely listed as activators. 0.007% of 380,000 active; note: potency is the fitted concentration of half-maximal effect; % of control where 0% means no effect
ClpP mod: qHTS Assay for Activators of ClpP | ATP-dependent Clp protease proteolytic subunit (Bacillus subtilis (strain 168)), P80244 | purified B. subtilis ClpP, FRET peptide cleavage, 20 min | Potency, µM (highest dose often 57.5 µM), without a hit: at the highest dose activity change, negative = active | 1.9% of 340,000 active | AID 651965, 2013; active = well fitted falling curve with a large enough effect; inconclusive = small, poorly fitted or top-dose-only effect; inactive = no such curve, though single readings can be large or run the other way; note: potency is the fitted concentration of half-maximal effect; the source files actives as falling curves though it sought activators and does not explain the sign; nearly all actives have a fitted effect of over 65% in size
Target sequence (P80244 whole entry, looked up): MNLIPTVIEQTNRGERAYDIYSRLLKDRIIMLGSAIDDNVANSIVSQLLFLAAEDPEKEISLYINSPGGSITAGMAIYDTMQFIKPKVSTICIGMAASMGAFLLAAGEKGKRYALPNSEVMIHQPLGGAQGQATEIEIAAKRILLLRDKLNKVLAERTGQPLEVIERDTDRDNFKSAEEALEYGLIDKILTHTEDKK
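Purified B. subtilis ClpP, 10 microg/mL final in Tris/HCl pH8 with KCl, BSA, glycerol and Tween-20, cleaved an Abz/nitrotyrosine-quenched decapeptide. Fluorescence (ex 320, em 430) was read at 0 and 20 min at room temperature. Delta was normalized to 5.8 microM ADEP and DMSO/no-enzyme controls.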
LDHA block: qHTS assay for inhibitors of human lactate dehydrogenase | L-lactate dehydrogenase A chain (Homo sapiens), P00338 | purified LDHA, NADH/diaphorase-resazurin fluorescence; active compounds read low | activity change, % (values are at about 110 or 230 µM) | 0.15% of 480,000 active; in the data active = activity change below about -30%; inconclusive = mostly about -25% to -30%;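 note: plate controls were DMSO wells for no effect and wells without enzyme for full effect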
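Remaining NADH was detected by diaphorase (0.133 mg/mL) converting 37 µM resazurin to fluorescent resorufin, read at 0 and 20 minutes. The preceding 5-minute room-temperature reaction used 2 nM LDHA, 0.2 mM sodium pyruvate and 0.06 mM NADH at pH 7.4.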
p53 reactivation: qHTS assay for re-activators of p53 using a Luc reporter. Potency, µM (series often up to 92.2 µM), inactives show at the top dose activity change, positive = activation, usual class: activators. 0.063% of 320,000 active. H1299 p53-A138V BP100-luciferase reporter, luminescence, 24 h. AID 504706, 2011; note: potency is the fitted concentration of half-maximal effect; % of control where 0% means no effect; nearly all actives have a fitted effect of over 45% in size
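H1299 (p53-null), stable ts p53-A138V + BP100-Luc; 1000 cells/well, Opti-MEM/10% FBS; cpd 4 pt, 1:5; 24 h, 37 deg C, 5% CO2; detection reagent 10 min RT; luminescence.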
* = called active by the depositor; u = inconclusive; x = no result given; [ ] = remark or other dose. Only some compounds are listed: those with a hit (about 2.9% of all), similar ones and a draw of the others. Unless noted, calls come from the whole dose curve; as a rule, active = well fitted curve in the direction sought with a large enough effect; inconclusive = small, poorly fitted or top-dose-only effect, or another doubt; inactive = no such curve, though single readings can be large; an effect the other way counts as inactive or inconclusive.

SMILES | GLP1R cytotox | GLP-1R inv ag | GLP-1R agonist | ClpP mod | LDHA block | p53 reactivation
O=C(Oc1ccc(Cl)c2cccnc12)c1cccnc1 | u | 3.2µM* | -3% | -1% | 7 | x
Cc1cccc2sc(N(CCCN(C)C)C(=O)CCc3ccccc3)nc12 | u | 2.8µM* | -13% | 2% | 2 | -26%
CCC(=O)N1CCc2cc(S(=O)(=O)NCCC(=O)Nc3cc(C)cc(C)c3)ccc21 | -7% | 1% | -1% | 1% | -10 | -13%
CC(=O)Nc1ccc2[nH]c(C)cc(=O)c2c1 | 8% | 10% | 7% | 32µM* | -3 | -3%
CC1CC1C(=O)OCC(=O)Nc1ncc(Cl)cc1Cl (centres undefined) | -20% | 7% | 10% | x | 4 | 3%
O=C(c1ccc(Cl)c(S(=O)(=O)N2CCCCC2)c1)N1CCCCC1 | -2% | -21% | 15% | 0% | -1 | -15%
COc1cc(SC)ccc1C(=O)Nc1ccc(OCC(=O)N2CCOCC2)cc1 | 9% | -23% | 5% | -1% | -6 | 1%
COc1cccc(N2CCN(C(=O)c3cccc(NC(=O)C4=C(C)OCCS4)c3)CC2)c1 | 3% | -20% | 4% | -1% | 1 | x
CCOc1ccc(NC(=S)NC23CC4CC(CC(C4)C2)C3)cc1 | 4% | 4% | -2% | 2% | 2 | 10%
CSc1ccccc1OCc1cc(C(=O)NC(C)c2cnn(C)c2)no1 (centres undefined) | 7% | 13% | 14% | 28µM* | -7 | 5%
COc1ccc(-c2nc3c4ccccc4[nH]c(=O)n3n2)cc1 | -1% | 9% | -3% | 32µM* | -12 | x
CCCCn1c(-n2nc(CC)cc2CC)nc2c1c(=O)[nH]c(=O)n2C | x | x | x | x | -2 | x
Cc1nn(S(=O)(=O)N2CCOCC2)c(C)c1Br | 2% | 10% | 3% | x | -10 | 4%
COc1ccc(-c2nc(C#N)c(N3CC(C)OC(C)C3)o2)cc1OC (centres undefined) | 0% | 9% | -2% | 0.71µM* | -5 | -3%
O=c1ccc(S(=O)(=O)N2CCCC2)c[nH]1 | 3% | 1% | 1% | -2% | -9 | 1%
CCO/C=C1\C(=O)N(c2ccccc2)C(=O)c2ccccc21 | 15% | 25% | 3% | 32µM* | -1 | 0%
Cc1ccc(-c2nc(C)c(C(=O)O)s2)cc1 | -7% | 10µM* | -4% | x | -5 | -10%
COCC(C)n1c(SCC(=O)N2CCc3ccccc3C2)nc2ccccc2c1=O (centres undefined) | 13% | u | 22% | 13µM* | -9 | -12%
Cc1cc(C)n2nc(-c3sccc3-n3cccc3)cc2n1 | -2% | u | 5% | -23% | -5 | -4%
C=CC[C@@H](CC(=O)N(CCO)Cc1ccccc1)C(=O)N[C@H](C)COC(=O)[C@@H](CC=C)Cc1ccc(F)cc1 | -25% | -16% | -5% | -2% | 0 | -3%
CCN(CC(=O)Nc1ccc(C(C)=O)cc1)CC(=O)Nc1ccc2c(c1)OCCO2 | 3% | 9% | 14% | x | -19 | -3%
CC1=C/C(=N\NC(=S)Nc2cccnc2)CC(C)(C)C1 | 1µM* | 4µM* | 9% | x | -10 | 2%
COCC(=O)OC1CCn2c1nc1c2C(=O)C(C)=C(NC(C)=O)C1=O (centres undefined) | 11µM* | 10µM* | -13% | -2% | 43 | x
Cc1cccc(N2CCN(S(=O)(=O)c3cc(-c4cc(C)no4)ccc3C)CC2C)c1 (centres undefined) | -12% | 4µM* | -3% | -20% | -2 | 22%
Cc1ccc(C23CC4CC(CC(NC(=O)NCCN(C)C)(C4)C2)C3)cc1 | u | u | -5% | 1% | 2 | 5%
SMILES | GLP1R cytotox | GLP-1R inv ag | GLP-1R agonist | ClpP mod | LDHA block | p53 reactivation
CCc1ccc(-c2cc(C)no2)cc1S(=O)(=O)N1CCCN(Cc2ccc(F)cc2)C1 | -24% | 2.5µM* | -5% | -2% | -3 | 9%
O=S(=O)(Nc1ccn(-c2ccccc2)n1)c1ccc(Br)cc1 | -13% | 1% | -8% | -5% | 3 | u
C=CCOC(=O)C1=C(C)NC(SCC(=O)Nc2nccs2)=C(C#N)C1c1ccc(Cl)cc1 (centres undefined) | 285% | u | -1% | -9% | -1 | -11%
COc1ccc(CNC(=O)c2sc3nc[nH]c(=O)c3c2C)cc1 | -13% | 46% | x | 40µM* | 1 | x
Cc1ccc(NC(=O)CSCc2cnn(-c3ccccc3)c2-n2cccc2)c(C)c1 | 3% | u | x | -3% | -5 | x
C#CCOc1ccc(C(C)=O)cc1-c1nnc2n1N=C(c1ccc(OC)c(O[C@@H]3CCOC3)c1)CS2 | x | x | x | x | 2 | x
Cc1cccc(CSC(=N)N)c1 | -4% | -10% | -6% | 13µM* | -9 | u
CCOC(=O)c1nn(-c2ccc3c(c2)CCN3C(C)=O)cc1O | -17% | 11µM* | 0% | u | 6 | 19%
CN(Cc1nccn1C)C(=O)c1cc(COc2cccc(C(F)(F)F)c2)on1 | -8% | -29% | 8% | 1% | -3 | 9%
O=C(NC1CCCCC1)C(c1ccc(F)cc1)N(CCc1ccccc1)C(=O)CN1C(=O)c2ccccc2S1(=O)=O (centres undefined) | 4% | 4% | -8% | 2% | -3 | 3%
CCN1c2cc(C)ccc2-n2cccc2C12CCN(C(=O)Nc1cc(OC)c(OC)c(OC)c1)CC2 | -6% | 11µM* | x | -7% | 5 | x
Cc1cc(N2CCOCC2)nc2ccc(NC(=O)CCC(=O)N3CCC(C)CC3)cc12 | 0% | 2% | -6% | 28µM* | 3 | 15%
NC(=S)NN=C1CCC(C2CCCCC2)CC1 (centres undefined) | u | 2.2µM* | 14% | x | -7 | x
CC(C)c1ccc(NC(=O)CSC2=Nc3ccccc3C3=NC(CCC(=O)NC4CCCCC4)C(=O)N23)cc1 (centres undefined) | -3% | -14% | x | 4% | -2 | x
COc1cc(NC(=O)[C@@H](NC(=O)N2CCn3c2nc2ccccc23)C(C)C)cc(OC)c1 | u | 10µM* | 6% | -2% | -2 | 8%
O=C(CSc1nnc(-c2ccco2)n1Cc1ccccc1)c1ccccc1 | -7% | u | 7% | -3% | -9 | 17%
Cc1cc(O)c(/C=N/Nc2ccc(F)cc2)c(=O)o1 | u | 1.8µM* | 4% | x | 14 | 8%
Cc1cccc(-c2nnc(-c3ccc(N)cc3)o2)c1 | -6% | 47% | -3% | 28µM* | 1 | u
O=C(Cn1cnnn1)Nc1ccccc1Cc1ccccc1 | -6% | -4% | 4% | 28µM* | -6 | 3%
